Where a name gives a salt, the structure may show the parent alone. ± gives the standard deviation of the averaged measurements. Whole data set: some 1,900 compounds, median “normalised cell viability (NPI; 0 = phenylarsine oxide control, 1 = DMSO control)” near 1, cut for the lowest 2% near 0.039. This excerpt belongs to a sample that is enriched for the lowest values.
System: NCI-H1944
Assay: normalised cell viability (NPI; 0 = phenylarsine oxide control, 1 = DMSO control) (fraction of DMSO control); NCI-H1944 is a non-small cell lung cancer line; higher = more viable cells (less compound toxicity)
Details: 6 days
[1] = glucocorticoid arm: hydrocortisone 2.75 uM co-treatment, compound 1 µM
[2] = glucocorticoid arm: hydrocortisone 2.75 uM co-treatment, compound 5 µM
[3] = glucocorticoid arm: hydrocortisone 2.75 uM pre-treated 2 days and continued, compound 1 µM
[4] = glucocorticoid arm: hydrocortisone 2.75 uM pre-treated 2 days and continued, compound 5 µM
[5] = glucocorticoid arm: vehicle, compound 1 µM
[6] = glucocorticoid arm: vehicle, compound 5 µM
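Also: CTB read-out in 384-well plates, triplicate wells, NPI normalised per plate against 1 µM phenylarsine oxide (0) and 0.1% DMSO (1) controls.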

SMILES	normalised cell viability [1]	normalised cell viability [2]	normalised cell viability [3]	normalised cell viability [4]	normalised cell viability [5]	normalised cell viability [6]
O=[N+]([O-])c1ccc(CSc2ncnc3c2ncn3[C@@H]2O[C@H](CO)[C@@H](O)[C@H]2O)cc1 [S-(4-Nitrobenzyl)-6-thioinosine]	0.9813 ± 0.0047	0.968 ± 0.027	0.987 ± 0.018	0.996 ± 0.059	0.9973 ± 0.0046	0.9917 ± 0.0097
Nc1c(O)cc(O)cc1C=Cc1ccc(O)cc1 [Aminoresveratrol sulfate]	1 ± 0.015	1.01 ± 0.02	1.01 ± 0.015	1.01 ± 0.014	0.9937 ± 0.0027	1.01 ± 0.012
CC(C)C(=O)Oc1ccc(CO)cc1[C@H](CCN(C(C)C)C(C)C)c1ccccc1 [Fesoterodine Fumarate]	1.002 ± 0.0076	0.966 ± 0.019	1 ± 0.025	0.984 ± 0.04	1.001 ± 0.009	1 ± 0.016
NCCC1CCCC(CCN)N1 (stereo not given) [MDL 26,630 trihydrochloride]	0.9937 ± 0.0075	0.981 ± 0.021	0.9927 ± 0.0075	1.04 ± 0.11	0.9923 ± 0.0042	1 ± 0.011
NC1(C(=O)O)CCCCC1 [1-Amino-1-cyclohexanecarboxylic acid hydrochloride]	0.998 ± 0.011	0.9907 ± 0.0081	0.9927 ± 0.0049	0.991 ± 0.013	0.9913 ± 0.009	0.999 ± 0.011
N#C/C(=C/c1ccc(O)c(O)c1)C(=O)N1CCc2ccccc21 [Tyrphostin AG 528]	0.993 ± 0.0089	0.987 ± 0.032	1.02 ± 0.031	0.9767 ± 0.0095	1.003 ± 0.0058	1.02 ± 0.01
NCCCCCC(=O)O [6-Aminohexanoic acid]	0.9763 ± 0.0095	0.972 ± 0.022	1 ± 0.011	0.971 ± 0.041	0.99 ± 0.019	0.9787 ± 0.0067
NCC(=O)CCC(=O)O [Aminolevulinic acid hydrochloride; Aminolevulinic acid]	1.04 ± 0.021	0.0671 ± 0.0064	1.023 ± 0.0058	0.486 ± 0.037	1.001 ± 0.0081	0.00332 ± 0.0013
NCCCCC(=O)O [5-Aminovaleric acid hydrochloride]	0.9807 ± 0.0096	0.99533 ± 0.00058	0.9797 ± 0.0035	0.9945 ± 0.00071	0.992 ± 0.0066	0.9927 ± 0.0032
[Cl-].[Li+] [Lithium Chloride]	1.007 ± 0.0058	0.998 ± 0.013	1.01 ± 0.013	1.01 ± 0.018	1.01	1.002 ± 0.0072
C[C@]12CC[C@@H]3c4ccc(O)cc4CC[C@H]3[C@@H]1CC[C@@H]2O [beta-Estradiol]	0.9927 ± 0.005	0.954 ± 0.022	0.9937 ± 0.0055	0.962 ± 0.028	0.9753 ± 0.0031	0.9807 ± 0.0032
C[C@]12CC[C@@H]3c4ccc(O)cc4CC[C@H]3[C@@H]1C[C@@H](O)[C@@H]2O [Estriol]	1.02 ± 0.011	1.01 ± 0.014	1.01 ± 0.01	1.02 ± 0.021	1.007 ± 0.0058	1.01 ± 0.011
CNC(=O)[C@H]1O[C@@H](n2cnc3c(NCc4ccc(N)cc4)ncnc32)[C@H](O)[C@@H]1O	1.01 ± 0.012	0.9953 ± 0.0081	0.997 ± 0.003	1	0.9873 ± 0.0091	1.001 ± 0.0085
C[C@@H](Oc1ccc(Oc2cnc3ccc(Cl)cc3n2)cc1)C(=O)O	1.004 ± 0.0098	0.88 ± 0.023	0.858 ± 0.29	1.05 ± 0.015	1.027 ± 0.0058	0.522 ± 0.054
CNCC[C@@H](Oc1ccc(C(F)(F)F)cc1)c1ccccc1 [R-(-)-Fluoxetine hydrochloride]	0.999 ± 0.011	0.92 ± 0.014	1.013 ± 0.0058	1.02 ± 0.029	0.995 ± 0.0036	0.9947 ± 0.005
N#Cc1ccc2[nH]c(O)c(-c3ccc(CN4CCOCC4)cn3)c2c1	1.11 ± 0.021	1.24 ± 0.021	1.053 ± 0.0058	1.11 ± 0.023	1.02 ± 0.011	1.05 ± 0.015
CN1CC2c3ccccc3Oc3ccc(Cl)cc3C2C1 (stereo not given) [Asenapine]	1.002 ± 0.0072	1.02 ± 0.024	1.01 ± 0.011	1.01 ± 0.028	0.995 ± 0.0087	1 ± 0.0092
CN(C)CCC(c1ccc(Br)cc1)c1ccccn1 (racemic) [(±)-Brompheniramine maleate]	1.001 ± 0.0081	1.03 ± 0.017	1.013 ± 0.0058	1.04 ± 0.014	1.013 ± 0.0058	1.02 ± 0.01
CC(C)C[C@H](NP(=O)(O)O[C@H]1O[C@H](C)[C@@H](O)[C@H](O)[C@@H]1O)C(=O)N[C@@H](Cc1c[nH]c2ccccc12)C(=O)O [Phosphoramidon disodium]	0.9937 ± 0.0061	1.01 ± 0.02	1.01 ± 0.016	0.999 ± 0.011	0.991 ± 0.0044	0.9847 ± 0.0081
S=C(S)OC1CC2CC1C1CCCC21 [D-609 potassium]	1.02 ± 0.01	1.03 ± 0.017	1.04 ± 0.02	1.04 ± 0.01	1.03 ± 0.011	1.03
Cn1c(=O)c2nc[nH]c2n(C)c1=O [Theophylline]	1.001 ± 0.0085	1.01 ± 0.01	1.02 ± 0.021	0.9943 ± 0.0049	0.99 ± 0.0087	0.9907 ± 0.0038
O=C1OC(=O)[C@H]2[C@@H]1[C@@H]1CC[C@H]2O1 [Norcantharidin]	1.007 ± 0.0058	1.03 ± 0.02	1.02 ± 0.011	0.924 ± 0.23	0.9903 ± 0.0011	1 ± 0.022
O=C(OCCN1CCOCC1)C1(c2ccccc2)CCCCC1	1.01 ± 0.011	1.03 ± 0.088	1.02 ± 0.015	0.891 ± 0.21	1.017 ± 0.0058	1.03 ± 0.011
Cc1ccc(-n2nc(C(C)(C)C)cc2NC(=O)Nc2ccc(OCCN3CCOCC3)c3ccccc23)cc1 [BIRB 796 (Doramapimod)]	0.806 ± 0.012	0.826 ± 0.03	0.775 ± 0.019	0.816 ± 0.034	0.995 ± 0.005	1.017 ± 0.0058
O=C(Cc1ccc(-c2ccc(OCCN3CCOCC3)cc2)cn1)NCc1ccccc1	0.235 ± 0.021	0.258 ± 0.015	0.464 ± 0.041	0.518 ± 0.077	0.0379 ± 0.0028	0.0359 ± 0.0039

From the supplement of paper PMC8285479
